Test results from the supplement of paper PMC6555819.

Experiments:
Assay in all cases: PBM binding z-score (relative to random genomic background probes); higher = stronger binding; sequences stand for … in GC…GCGATTGACAGCGTAGAATGAAGG
[1] = test system: FXR:RXRa (NR concentration 270 nM, RXRa partner concentration 90 nM)
In short: (§1)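 Scanned fluorescence from custom Agilent 4×180K protein-binding microarrays was regression-normalized. Binding z-scores use random background probes as reference. Ligand-free nuclear receptor dimers were incubated on the arrays for 1 h and detected with antibodies against each partner (one per run).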

[2] = test system: LXRa:RXRa (NR concentration 270 nM, RXRa partner concentration 90 nM)
In short: as §1

[3] = test system: LXRa homodimer (NR concentration 270 nM)
In short: as §1

[4] = test system: LXRb:RXRa (NR concentration 270 nM, RXRa partner concentration 90 nM)
In short: as §1

[5] = test system: LXRb homodimer (NR concentration 270 nM)
In short: as §1

[6] = test system: PPARa:RXRa (NR concentration 270 nM, RXRa partner concentration 90 nM)
In short: as §1

[7] = test system: PPARg:RXRa (NR concentration 180 nM, RXRa partner concentration 90 nM)
In short: as §1

[8] = test system: PPARg:RXRa 270nM:90nM, anti-RXR (NR concentration 270 nM, RXRa partner concentration 90 nM)
In short: as §1

[9] = test system: PPARg:RXRa 30nM:10nM, anti-RXR (NR concentration 30 nM, RXRa partner concentration 10 nM)
In short: as §1

[10] = test system: PPARg:RXRa 90nM:30nM, anti-RXR (NR concentration 90 nM, RXRa partner concentration 30 nM)
In short: as §1

Row | Sequence | PBM binding z-score [1] | PBM binding z-score [2] | PBM binding z-score [3] | PBM binding z-score [4] | PBM binding z-score [5] | PBM binding z-score [6] | PBM binding z-score [7] | PBM binding z-score [8] | PBM binding z-score [9] | PBM binding z-score [10]
1 | GTACCAAGGTGAATAGGGCGTTGATGAGTAGGCG | 0.407 | 0.248 | -0.214 | -0.0331 | -0.614 | 1.22 | 1.02 | 0.756 | -0.0867 | 0.088
2 | CCGACTGGGGCAGAAGGTTACCATAAGCCAGCCC | -0.0856 | 1.46 | -0.41 | 0.494 | -1.21 | 1.43 | 1.92 | 3.09 | 0.815 | 2.15
3 | TGAATGAGGTTAAAGATCTGGGAACGTGGCGTCG | 2.5 | 2.16 | -0.214 | 1.46 | 0.347 | 3.54 | 2.7 | 3.6 | 1.69 | 2.98
4 | TCTAGTTGGTCACGGAGGTCACACACGACGGGTA | 3.14 | 3.39 | 2.59 | 3.33 | 0.773 | 4.01 | 3.79 | 4.11 | 3.73 | 3.75
5 | TGAATGAGGTTTTAAGATCAGGGAACGTTGCAAA | -0.288 | -0.516 | -0.631 | -0.358 | -0.602 | 0.0128 | -0.186 | 0.12 | 0.000594 | 0.043
6 | CCTACTGGGCTAAAGGTCATTGATTCCAATGCTC | 4.68 | 4.85 | 4.14 | 4.48 | 0.6 | 6.09 | 11.2 | 9.38 | 9.13 | 10.4
7 | CCTAGCAGGCCAATCTGGGTCATTCAAGGCTTGA | 1.16 | 1.52 | -0.318 | 0.813 | -1.03 | 2.54 | 1.18 | 1.73 | -0.272 | 0.958
8 | CAAGCTAGGTCACCGGAAGGTCAAAGTCCGCATG | 6.4 | 6.14 | 4.88 | 5.32 | 0.898 | 5.38 | 5.86 | 5.76 | 2.96 | 4.67
9 | CATACTAGGTCACAGAGGTCAAAGTCCGTGCGTA | 6.69 | 6.83 | 7.84 | 6.16 | 2.94 | 6.09 | 8.98 | 7.72 | 5.14 | 7.44
10 | TCTCGGAGGACACGTAAGGTCAGAGCTCGACATC | 2.43 | 3.03 | 1.46 | 2.1 | -0.238 | 2.29 | 0.563 | 1.42 | 1.78 | 1.58
11 | ACTAGCAGGCCAAGTTTGGGTCACTTAAACAAAG | 0.098 | 0.217 | -0.18 | 0.878 | -0.362 | 1.52 | 0.21 | 0.715 | -0.186 | 0.815
12 | CCGACGGGGGCATAAGGTTACCATAAGCCAGCCC | 3.27 | 4.13 | 0.249 | 4.27 | 3.6 | 3.87 | 2.48 | 3.54 | 1.17 | 2.82
13 | GCTAGCAGGCCATTTGGGACACTCAATGACGGGC | -0.491 | -0.668 | -0.545 | -1.16 | -1.04 | -0.523 | 0.681 | -0.463 | -0.719 | -0.835
14 | CGTCCAAGGTCAATGCTGGGTCAGTGAAAGCATT | 6.49 | 4.95 | 0.942 | 3.75 | 0.628 | 5.14 | 3.82 | 4.53 | 1.09 | 3.07
15 | AGAATGAGGTTATACGTAGATCAGGGATGAAAGT | 2.37 | 1.9 | 0.0703 | 1.68 | -0.152 | 3.09 | 2.07 | 2.01 | 0.736 | 1.73
16 | ACAGACAGGTGAGTGAAGGTAACTCGGCTGGACG | 0.29 | 0.0989 | -0.627 | -0.781 | -0.86 | -0.0904 | 0.606 | 0.0767 | -0.28 | -0.126
17 | TGAATGAGGTTAAAGATCCGGGAACGTGGCGTCG | 2.36 | 1.91 | -0.227 | 1.13 | 0.309 | 3.14 | 2.27 | 3.37 | 1.55 | 2.9
18 | CCGACTGGGTCATAAGGTTACCATAAGCCAGCCC | 2.99 | 3.47 | -0.00526 | 2.23 | -0.614 | 4.14 | 5.19 | 5.46 | 2.95 | 4.86
19 | CGTCAAAGTTCAATGTAACGTAACAGAAAGCAGC | 6.08 | 5.08 | 3.29 | 3.5 | 1.74 | 4.08 | 3.65 | 4.35 | 1.83 | 3.34

Row | Sequence | PBM binding z-score [1] | PBM binding z-score [2] | PBM binding z-score [3] | PBM binding z-score [4] | PBM binding z-score [5] | PBM binding z-score [6] | PBM binding z-score [7] | PBM binding z-score [8] | PBM binding z-score [9] | PBM binding z-score [10]
20 | TCAGACAGGTGGAGGTAACTCAGGTACGCAGTCG | 0.494 | 1.77 | -0.167 | 0.998 | 0.354 | 0.55 | 0.357 | 1.4 | 3.1 | 2.3
21 | TCATATAGGTAAATGGTAGGTGAAAGTCCGATCT | 1.34 | 1.54 | 0.813 | 1.26 | 0.456 | 1.8 | 1.39 | 3.17 | 3.85 | 3.74
22 | CCTTACGGGACACTCCAGGTTATAGCATCGGAGT | 0.0463 | 0.511 | 0.714 | -0.359 | -0.449 | 0.0174 | 0.619 | -0.335 | -0.0425 | -0.27
23 | CCTACTGGGCCATCAGATCATTGATATCAACGTT | -0.345 | -0.391 | -0.0851 | -0.263 | -0.349 | 0.662 | 1.01 | 1.49 | 0.163 | 1.28
24 | ATCGAAAGTTCGTGAGGTGAGTATACAGAAAGGC | 1.21 | 1.26 | 0.0798 | 0.398 | -0.197 | 1.88 | 0.759 | 0.561 | 0.146 | 0.655
25 | TCATATAGGTAAATGCTAGGTAAAAGTCCGATCT | 1.25 | 1.02 | 0.456 | 0.888 | 0.06 | 1.36 | 0.914 | 2.29 | 3.89 | 2.93
26 | CCTAGCAGGCCAGGGTCACTGAAGCATTTCGCTT | 2.08 | 1.76 | -0.679 | 2.1 | -1.29 | 3.35 | 0.613 | 1.95 | -0.0383 | 1.16
27 | ATCTCTAGGTAAGGTTCAGTGAAAGATCGATAGA | 0.902 | 1.26 | 0.551 | 1.07 | 1.03 | 1.4 | 1.25 | 2.17 | 0.962 | 1.9
28 | AGTCAAAGTTCATCTAGGTAACTTAAGATATGCT | 6.76 | 6.19 | 5.17 | 3.8 | 1.81 | 4.6 | 6.6 | 6.26 | 2.93 | 5.64
29 | CGTCAAAGTTCAACTAAGGTAACGAAAAGCACGC | 7.29 | 6.07 | 3.55 | 3.97 | 2.13 | 5.07 | 4.84 | 5.42 | 2.21 | 4.48
30 | CGTCAAAGTTCAACTAAGGTAAGGTAAAGCACGC | 7.07 | 6.11 | 4.02 | 3.87 | 1.73 | 5.14 | 5.27 | 5.34 | 2.26 | 4.31
31 | TCTTGTAGATCAATAGTGGTTAAGAAAGTGCGCT | 0.499 | 0.37 | -0.000472 | 0.00968 | 0.297 | 0.451 | -0.385 | 1.4 | 2.83 | 2.06
32 | TCATATAGCTAAACAGGTGAAAGTCCGTAAGTTA | -0.237 | -0.00497 | -0.0906 | 0.338 | -0.588 | 1.08 | 0.667 | 1.92 | 2.64 | 2.23
33 | TCTGCTAGGTCAACGATTGTCAGCTAATCTGCTA | 2.81 | 1.94 | -0.0951 | 1.4 | -0.279 | 2.93 | 2.43 | 2.93 | 1.9 | 2.36
34 | GTACTAAGGTGAATAGGTCGTTGATGAGTAGGCG | 1.68 | 1.21 | 0.221 | 0.926 | 0.00742 | 2.75 | 1.77 | 2.5 | 0.778 | 1.53
35 | ATATGTAGGTTAGCTAGGGTCATTCAGACTAGGC | 4.45 | 5.22 | 1.89 | 3.59 | 0.624 | 4.36 | 4.65 | 4.41 | 2.3 | 3.61
36 | TAGCCTAGGTCATGGGCCAGTATCCCACGCGAAC | 4.49 | 3.17 | 0.378 | 2.29 | -0.295 | 4.04 | 3.88 | 3.41 | 0.754 | 2.6
37 | CTCGCAAGGTCGTGCTCAGGTGAGTATACCAAAC | 2.12 | 1.71 | -0.122 | 1.37 | -0.498 | 2.81 | 0.423 | 1.04 | -0.426 | 0.224
38 | ATTTGTAGGTTAGCTGGGGTCATTCAGACTAGGC | 4.72 | 6 | 4.63 | 5.23 | 2.54 | 5.2 | 4.29 | 4.6 | 2.42 | 3.79
